This is an account of results in PubChem BioAssay (NCI).

The panel holds about 79,000 compounds, 15% with a hit somewhere; the sample as a whole holds those more often. Active and inactive are the calls of the source. Rule as the data show it: active = growth inhibition above about 70%; inactive = the rest.

The nature of one assay: NCI Yeast Anticancer Drug Screen. Data for the mec2-1 strain (AID 157). The note with it: S. cerevisiae mec2-1 strain, at 50.0 µM, active compounds read high. The method in brief: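 Each compound was tested on mec2-1 yeast, a strain altered in DNA damage repair or cell cycle control. Growth inhibition is reported relative to vehicle.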
Consider `N#C/C(=C\C(Cl)=C/c1ccccc1)C(N)=S`, for which the growth inhibition was 40.5% (inactive).

`CC[N+](C)(CC)CCC(=O)/C=C/c1ccccc1`: the growth inhibition was 93% (active).

Consider `CC(=O)n1c(=S)n(C(C)=O)c2ccccc21`, for which the growth inhibition is 54.4% (inactive).

Take `Nc1ccccc1/C=C1/Sc2cc[nH]c2C1=O`: the growth inhibition is 5.55% (inactive).

Turning to `C=C1CC2(CCCC3(CC(=C)C(=O)O3)C2(C)C)OC1=O` (stereo not given), the growth inhibition is 38.4% (inactive).

On to `O=C1/C(=C\c2ccc(Cl)cc2Cl)Sc2scc(-c3ccc(O)c(O)c3)[n+]21`, for which the growth inhibition is 76.9% (active).

For `COc1cc(OC(C)C)cc2c1C(=O)C(C(O)(O)C(F)(F)F)=CC2=O`, the growth inhibition is 85.5% (active).

On to `Cc1c(N=Nc2ccc(Br)cc2)c(-c2ccccc2)nn1C(N)=S`, for which the growth inhibition is 97.5% (active).

As to `COc1ccc2nc3c([N+](=O)[O-])ccc(NCCCN(C)C)c3c(N)c2c1`, the growth inhibition is 85.7% (active).

Consider `CN(C)CCC[Si]1(C)c2ccccc2CCc2ccccc21`, for which the growth inhibition was 40% (inactive).

Regarding `CC(=O)N(C)c1cc(NCc2ccccc2)ccc1OCc1ccccc1`, the growth inhibition is 97.8% (active).

Take `ClCCOCCOc1c(Cl)cc(Cl)c(Cl)c1Cl`: the growth inhibition is 27.6% (inactive).

In the case of `Nc1ccc2nc(N)sc2c1`, the growth inhibition was -3.75% (inactive).

As to `CC(C)(C)c1cc(C2c3cc4c(cc3OC(O)(CO)C2C(=O)O)OCO4)cc(C(C)(C)C)c1O` (stereo not given) (tested in a mixture with another compound), the growth inhibition is 50.1% (inactive).

Consider `COc1ccc(C2COc3c(ccc(O)c3O)C2)cc1OC` (stereo not given), for which the growth inhibition is 43.6% (inactive).

For `Cc1ccc(OCC2CO2)c(Br)c1` (stereo not given), the growth inhibition is 5.95% (inactive).

On to `CCN(CC)CCNc1ccc(C)c2sc3c(OC)cccc3c(=O)c12`, for which the growth inhibition is 9.75% (inactive).

Consider `CC(C)C(O)C(C)C`, for which the growth inhibition is -2.45% (inactive).

In the case of `O=C1CSC2(CCN(CCCN3c4ccccc4Sc4ccc(Cl)cc43)CC2)N1`, the growth inhibition was 99.1% (active).

For `C1=CN2C(c3ccccc3)=NN(c3ccccc3)[C@@H]2c2ccccc21`, the growth inhibition is 42% (inactive).

For `CC(=O)Nc1ccc(-c2csc(Nc3ccnc4cc(Cl)ccc34)n2)cc1`, the growth inhibition is 51.4% (inactive).

Take `O=C(Nc1ccc(/C=C/c2ccc(NC(=O)c3cc(S(=O)(=O)O)c4cccnc4c3O)cc2S(=O)(=O)O)c(S(=O)(=O)O)c1)c1cc(S(=O)(=O)O)c2cccnc2c1O`: the growth inhibition was 88.7% (active).

Consider `COc1ccccc1C1C2=C(COC2=O)OC(C)(C)Oc2cc3c(cc21)OCO3` (stereo not given), for which the growth inhibition was 85.1% (active).

Take `COC(=O)CSc1n[nH]c(-c2ccc(O)c([N+](=O)[O-])c2)n1`: the growth inhibition was 53.2% (inactive).

As to `COc1ccc(CN2CCCN(Cc3ccc(OC)cc3OC)C2c2cccc([N+](=O)[O-])c2O)c(OC)c1`, the growth inhibition is 29.8% (inactive).

In the case of `Oc1c(Cl)cc(C(c2cc(Cl)c(O)c(Cl)c2)C(Cl)(Cl)Cl)cc1Cl`, the growth inhibition is 99.1% (active).

For the molecule `Cc1cc(Cl)cc2c1NC(=O)C2(O)C/C(=N/NC(=O)CC#N)c1cccc([N+](=O)[O-])c1` (stereo not given), the growth inhibition was 38.1% (inactive).

`COc1ccc(C2Oc3ccc(Cl)cc3C=C2[N+](=O)[O-])cc1` (stereo not given): the growth inhibition was 87.1% (active).

Take `CN(Cc1cc(Cl)cc(Cl)c1O)Cc1c(O)ccc2ccccc12`: the growth inhibition is 98.3% (active).

Consider `Cc1c(NC(=O)/C(=N/NC(=S)N=N)C2C(=O)CC(C)(C)CC2=O)c(O)c2ccccc2c1O`, for which the growth inhibition is 81.2% (active).

In the case of `O=C1CCC(Cc2ccccc2Br)C(=O)N1` (stereo not given), the growth inhibition was 36% (inactive).

In the case of `O=C1CSc2ccccc2-n2cccc21`, the growth inhibition was 3.35% (inactive).

Turning to `CCCc1cc2c(cc1CS(=O)(=O)CC)OCO2`, the growth inhibition was 2.3% (inactive).

Turning to `CS(=O)(=O)C(c1nc2nnc(NC(=O)Nc3ccc(Cl)cc3)n2[nH]c1=O)c1nc2nnc(NC(=O)Nc3ccc(Cl)cc3)n2[nH]c1=O`, the growth inhibition was 74.5% (active).

As to `COc1cc(C2c3cc4c(cc3OC3(O)C=C(C)OC(=O)C23)OCO4)cc(OC)c1OC` (stereo not given), the growth inhibition was 30% (inactive).

As to `CC(C)OCc1cccc2ccnc(COC(C)C)c12`, the growth inhibition is 25.6% (inactive).

For `COc1cc2c(cc1OC)-c1nc(Nc3ccccc3)sc1CC2`, the growth inhibition is 86.7% (active).

On to `NC(=O)CCSC(=S)N1CCOCC1`, for which the growth inhibition was -16.6% (inactive).

As to `CC1=C(c2ccccc2)C(=O)OC1=O`, the growth inhibition was 2.7% (inactive).

`CC1=C(C)CC2C(=O)C(C(O)CC(C)C)=CC(=O)C2C1` (stereo not given): the growth inhibition is 98.5% (active).

The next assay in a line: NCI Yeast Anticancer Drug Screen. Data for the sgs1 mgt1 strain (AID 161).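 Also: 0% = growth of cultures given vehicle only.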 The following applies: S. cerevisiae sgs1 mgt1 strain, at 5.0 µM (retest, dose inferred, filed as 0.5), active compounds read high. The procedure, abridged: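 Genetically altered yeast, compound exposure, growth inhibition relative to vehicle.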
As for `N#C/C(=C\C(Cl)=C/c1ccccc1)C(N)=S`, the growth inhibition was 91% (active).

Take `CC[N+](C)(CC)CCC(=O)/C=C/c1ccccc1`: the growth inhibition is 5% (inactive).

Take `CC(=O)n1c(=S)n(C(C)=O)c2ccccc21`: the growth inhibition is -24% (inactive).

As for `Nc1ccccc1/C=C1/Sc2cc[nH]c2C1=O`, the growth inhibition is -2% (inactive).

Consider `C=C1CC2(CCCC3(CC(=C)C(=O)O3)C2(C)C)OC1=O` (stereo not given), for which the growth inhibition is 57% (inactive).

`O=C1/C(=C\c2ccc(Cl)cc2Cl)Sc2scc(-c3ccc(O)c(O)c3)[n+]21`: the growth inhibition is 15% (inactive).

Consider `COc1cc(OC(C)C)cc2c1C(=O)C(C(O)(O)C(F)(F)F)=CC2=O`, for which the growth inhibition was 2% (inactive).

In the case of `Cc1c(N=Nc2ccc(Br)cc2)c(-c2ccccc2)nn1C(N)=S`, the growth inhibition was 7% (inactive).

For `COc1ccc2nc3c([N+](=O)[O-])ccc(NCCCN(C)C)c3c(N)c2c1`, the growth inhibition is 24% (inactive).

Consider `CN(C)CCC[Si]1(C)c2ccccc2CCc2ccccc21`, for which the growth inhibition is -5% (inactive).

For `CC(=O)N(C)c1cc(NCc2ccccc2)ccc1OCc1ccccc1`, the growth inhibition is 2% (inactive).

For the molecule `ClCCOCCOc1c(Cl)cc(Cl)c(Cl)c1Cl`, the growth inhibition was 9% (inactive).

Regarding `Nc1ccc2nc(N)sc2c1`, the growth inhibition is 0% (inactive).

For the molecule `CC(C)(C)c1cc(C2c3cc4c(cc3OC(O)(CO)C2C(=O)O)OCO4)cc(C(C)(C)C)c1O` (stereo not given) (tested in a mixture with another compound), the growth inhibition is -20% (inactive).

On to `COc1ccc(C2COc3c(ccc(O)c3O)C2)cc1OC` (stereo not given), for which the growth inhibition was -3% (inactive).

With `Cc1ccc(OCC2CO2)c(Br)c1` (stereo not given), the growth inhibition is 15% (inactive).

Take `CCN(CC)CCNc1ccc(C)c2sc3c(OC)cccc3c(=O)c12`: the growth inhibition is -3% (inactive).

For the molecule `CC(C)C(O)C(C)C`, the growth inhibition was -1% (inactive).

With `O=C1CSC2(CCN(CCCN3c4ccccc4Sc4ccc(Cl)cc43)CC2)N1`, the growth inhibition is 3% (inactive).

Take `C1=CN2C(c3ccccc3)=NN(c3ccccc3)[C@@H]2c2ccccc21`: the growth inhibition was -3% (inactive).

Turning to `CC(=O)Nc1ccc(-c2csc(Nc3ccnc4cc(Cl)ccc34)n2)cc1`, the growth inhibition was 9% (inactive).

Turning to `O=C(Nc1ccc(/C=C/c2ccc(NC(=O)c3cc(S(=O)(=O)O)c4cccnc4c3O)cc2S(=O)(=O)O)c(S(=O)(=O)O)c1)c1cc(S(=O)(=O)O)c2cccnc2c1O`, the growth inhibition is 34% (inactive).

As for `COc1ccccc1C1C2=C(COC2=O)OC(C)(C)Oc2cc3c(cc21)OCO3` (stereo not given), the growth inhibition is 16% (inactive).

As to `COC(=O)CSc1n[nH]c(-c2ccc(O)c([N+](=O)[O-])c2)n1`, the growth inhibition is 25% (inactive).

On to `COc1ccc(CN2CCCN(Cc3ccc(OC)cc3OC)C2c2cccc([N+](=O)[O-])c2O)c(OC)c1`, for which the growth inhibition is 8% (inactive).

On to `Oc1c(Cl)cc(C(c2cc(Cl)c(O)c(Cl)c2)C(Cl)(Cl)Cl)cc1Cl`, for which the growth inhibition is 81% (active).

In the case of `Cc1cc(Cl)cc2c1NC(=O)C2(O)C/C(=N/NC(=O)CC#N)c1cccc([N+](=O)[O-])c1` (stereo not given), the growth inhibition was -1% (inactive).

For the molecule `COc1ccc(C2Oc3ccc(Cl)cc3C=C2[N+](=O)[O-])cc1` (stereo not given), the growth inhibition was 99% (active).

Consider `CN(Cc1cc(Cl)cc(Cl)c1O)Cc1c(O)ccc2ccccc12`, for which the growth inhibition is 10% (inactive).

With `Cc1c(NC(=O)/C(=N/NC(=S)N=N)C2C(=O)CC(C)(C)CC2=O)c(O)c2ccccc2c1O`, the growth inhibition is 7% (inactive).

With `O=C1CCC(Cc2ccccc2Br)C(=O)N1` (stereo not given), the growth inhibition was 11% (inactive).

With `O=C1CSc2ccccc2-n2cccc21`, the growth inhibition is 6% (inactive).

For `CCCc1cc2c(cc1CS(=O)(=O)CC)OCO2`, the growth inhibition is -7% (inactive).

For `CS(=O)(=O)C(c1nc2nnc(NC(=O)Nc3ccc(Cl)cc3)n2[nH]c1=O)c1nc2nnc(NC(=O)Nc3ccc(Cl)cc3)n2[nH]c1=O`, the growth inhibition was 1% (inactive).

As to `COc1cc(C2c3cc4c(cc3OC3(O)C=C(C)OC(=O)C23)OCO4)cc(OC)c1OC` (stereo not given), the growth inhibition is 0% (inactive).

Consider `CC(C)OCc1cccc2ccnc(COC(C)C)c12`, for which the growth inhibition was -10% (inactive).

For `COc1cc2c(cc1OC)-c1nc(Nc3ccccc3)sc1CC2`, the growth inhibition is -3% (inactive).

In the case of `NC(=O)CCSC(=S)N1CCOCC1`, the growth inhibition is -3% (inactive).

Regarding `CC1=C(c2ccccc2)C(=O)OC1=O`, the growth inhibition is 4% (inactive).

As for `CC1=C(C)CC2C(=O)C(C(O)CC(C)C)=CC(=O)C2C1` (stereo not given), the growth inhibition was -5% (inactive).
